Screening data deposited in PubChem BioAssay by National Center for Advancing Translational Sciences (NCATS).
AmpC no deterg: inhibitors of E. coli AmpC beta-lactamase without detergent; 0.52% of 330,000 active; P00811; AmpC nitrocefin hydrolysis, absorbance 480 nm, 0.0001% Triton; Potency, µM (top dose mostly 57.1 µM), most hits filed as inhibitors; AID 485341; note: nearly all actives have a fitted effect of over 20% in size
Target sequence (P00811 whole entry, looked up): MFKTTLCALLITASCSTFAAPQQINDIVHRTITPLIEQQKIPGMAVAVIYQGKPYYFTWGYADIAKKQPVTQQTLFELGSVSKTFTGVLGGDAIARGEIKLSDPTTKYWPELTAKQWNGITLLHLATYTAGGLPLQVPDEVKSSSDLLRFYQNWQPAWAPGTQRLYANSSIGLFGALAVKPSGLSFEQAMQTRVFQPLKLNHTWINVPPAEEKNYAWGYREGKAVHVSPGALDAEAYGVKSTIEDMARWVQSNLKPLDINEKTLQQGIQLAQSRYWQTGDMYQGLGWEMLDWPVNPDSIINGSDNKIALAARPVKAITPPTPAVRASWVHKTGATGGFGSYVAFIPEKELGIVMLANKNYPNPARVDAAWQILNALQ
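AmpC (5.3 nM in the dispensed reagent) in 20 mM phosphate pH 7.0 with 0.01% (detergent screen) or 0.0001% Triton X-100 was preincubated with compounds for 15 min at room temperature. Nitrocefin was then added from an 800 uM solution, and hydrolysis was followed at 480 nm.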
Giardia FBPA inh: Giardia lamblia aldolase inhibition | A8B2U2 | purified Giardia FBPA | Potency, µM (top dose mostly 59.6 µM), actives largely listed as inhibitors | 0.71% of 290,000 active | AID 2451; note: nearly all actives have a fitted effect of over 55% in size
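Giardia FBPA (40 nM reagent) was preincubated 10 min at RT with compound (up to 57.5 uM final), then substrate plus GAPDH/TPI/NAD/arsenate coupling system with diaphorase/resazurin was added; resorufin fluorescence (525/598 nm) was read after 20 min.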
RE007 growth inh: less growth of the S. pombe RE007 Vpr strain; Potency, µM (top dose mostly 92.2 µM), actives largely listed as inhibitors; S. pombe RE007 Vpr strain, BacTiter-Glo ATP luminescence, 24 h; AID 651644; 0.21% of 360,000 active; active = well fitted falling curve with a large enough effect; inconclusive = small, poorly fitted or top-dose-only effect; inactive = no such curve, though single readings can be large or run the other way; note: nearly all actives have a fitted effect of over 50% in size
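Fission yeast RE007 carrying one integrated HIV-1 vpr copy, seeded at OD 0.01 in PMG+AL medium with 23 nL pinned compound. Grown 24 h at 30 degrees; viability read by BacTiter-Glo luminescence after 5 min.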
AmpC detergent: AmpC beta-lactamase inhibition with detergent present | P00811 | AmpC hydrolysis of nitrocefin, absorbance 480 nm, 0.01% Triton | AID 485294 | Potency, µM (doses to about 114 µM), hits mostly inhibitors | 0.041% of 370,000 active; note: nearly all actives have a fitted effect of over 25% in size
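AmpC (5.3 nM in the dispensed reagent) in 20 mM phosphate pH 7.0 with 0.01% (detergent screen) or 0.0001% Triton X-100 was preincubated with compounds for 15 min at room temperature. Nitrocefin was then added from an 800 uM solution, and hydrolysis was followed at 480 nm.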
Sm TGR inh: inhibitors of Schistosoma mansoni thioredoxin glutathione reductase | Q962Y6 | purified TGR, DTNB reduction, TNB absorbance 405 nm | Potency, µM (highest dose often 114 µM), actives largely listed as inhibitors | 3% of 360,000 active; note: nearly all actives have a fitted effect of over 60% in size
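First, TGR (20 nM dispensed) and NADPH were mixed with compound. Second, a 15 min room-temperature incubation followed. Third, further NADPH and then DTNB were added to start the reaction. Finally, TNB absorbance was monitored kinetically.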
Hits are given with their value; i = inactive; ? = inconclusive; nt = no result given; [ ] = dose if it differs, or a comment. A selection: hits, their analogues and other compounds. The true share with any hit is near 3.4%. Unless noted, calls come from the whole dose curve; as a rule, active = well fitted curve in the direction sought with a large enough effect; inconclusive = small, poorly fitted or top-dose-only effect, or another doubt; inactive = no such curve, though single readings can be large; an effect the other way counts as inactive or inconclusive.

SMILES	AmpC no deterg	Giardia FBPA inh	RE007 growth inh	AmpC detergent	Sm TGR inh
CN1/C(=C/c2cc[n+](C)c3ccccc23)C=Cc2ccccc21	i	?	10µM	?	i
COc1ccc(-c2cc(C(=O)N3CCN(c4ncccn4)CC3)c3ccccc3n2)cc1	i	nt	i	i	i
O=C(N/N=C/c1coc2ccccc2c1=O)c1ccccc1	i	i	i	i	?
Cc1ccccc1CS(=O)(=O)c1nnc([C@H](CC(C)C)NC(=O)OC(C)(C)C)o1	?	i	i	14.1µM	2µM
C=CCOc1ccccc1CN1CCC(Oc2cc(C(=O)NC3CC3)ccc2OC)CC1	i	nt	i	?	i
O=C(COC(=O)/C=C/c1cccs1)Nc1nc(-c2cccc(Br)c2)cs1	6.3µM	i	i	i	i
CC(=O)Nc1ccc(Nc2nc(Cl)nc(Nc3ccc(NC(C)=O)cc3)n2)cc1	i	i	i	i	35µM
O=C(O)C1CCN(Cc2ccccn2)CC1	i	i	i	i	i
O=C(CSc1nnc(-c2ccco2)c(-c2ccco2)n1)Nc1ccccc1	i	?	i	i	1.78µM
Cc1ccc(S(=O)(=O)Cc2ccc(C(=O)N3CCCCCC3)o2)cc1	i	i	i	?	16µM
CCOC(=O)CC(=O)CSc1nc2c(cc1C#N)CCCCC2	i	i	i	i	i
Cc1ccccc1C(=O)NNC(=O)C1CCCN(c2ncccn2)C1 (centres undefined)	i	i	i	i	i
O=C1NC2(CCCCC2)C(=O)N1CCS(=O)(=O)Oc1ccccc1	i	i	i	i	i
COc1cc2c3nc4n(c(=O)c3n(CC(=O)N3CCCC3)c2cc1OC)CCS4	nt	nt	i	nt	nt
O=[N+]([O-])c1cc(Cl)c2cccnc2c1O	i	i	?	i	nt
COc1ccccc1NC(=O)C1CCCN(S(=O)(=O)c2cnc[nH]2)C1 (centres undefined)	i	i	i	?	i
COc1ccc(Cl)cc1NC(=O)C(C)OC(=O)c1ccc(NS(=O)(=O)c2ccc3[nH]c(=O)[nH]c3c2)cc1 (centres undefined)	3.5µM	i	i	i	i
O=C1CC(c2ccccc2Cl)c2c(sc3c(=O)[nH]c(CCl)nc23)N1 (centres undefined)	i	i	nt	i	25.1µM
CC(C)[C@@H](N)C(=O)O	nt	i	nt	nt	nt
COc1ccccc1N1CCN(Cc2ccc(Br)cc2)CC1	i	i	i	i	35.5µM
CC(C)C[C@H]1CN(CCCC[C@H]2CNC(=O)C(=O)N2Cc2ccccc2)C(=O)C(=O)N1CCc1ccccc1	nt	nt	i	nt	nt
O=C(NCc1ccco1)C(c1ccccc1)N(Cc1cccnc1)C(=O)Cn1nnc2ccccc21 (centres undefined)	i	i	i	?	40µM
CC1=C(c2ccc(C(C)C)cc2)S(=O)(=O)N=C1N1CCC(C(=O)NCc2ccco2)CC1	nt	nt	nt	i	i
Cc1cc(NC(=O)CCOc2ccc(F)cc2)no1	i	i	i	i	0.71µM
O=C(O)CCn1nc(-c2ccc(F)cc2)cc(Cc2ccccc2)c1=O	i	i	i	i	i
SMILES	AmpC no deterg	Giardia FBPA inh	RE007 growth inh	AmpC detergent	Sm TGR inh
CC(/C=C/c1ccco1)=N\NC(=O)COc1ccc(C)c(C)c1	i	i	i	i	7.1µM
O=C(Nc1ccccc1CC[N+](=O)[O-])N1CCN(c2ccccc2)CC1	i	i	i	i	2.2µM
O=C(Nc1ccccc1C(F)(F)F)NC1(C(=O)N2CCOCC2)CCCCC1	nt	nt	i	nt	nt
Cc1[nH]n(C(C)(C)C)c(=O)c1Sc1ccc(Cl)cc1	i	i	i	i	i
CCOCCCNC(=S)N1CCN(c2nc(-c3ccc(F)cc3)cs2)CC1	i	i	i	i	i
O=S(=O)(CCSc1ccccn1)c1nc2ccccc2s1	i	i	?	i	0.79µM
N#C/C(=C\c1ccccc1)C(=O)Nc1nncs1	i	i	i	i	i
CC(=O)Nc1ccc(N2CCCC2)cc1	i	?	i	i	35µM
CN(CCC#N)C(=O)COC(=O)c1c2c(nc3ccccc13)/C(=C/c1ccco1)CC2	i	?	i	i	10µM
